Among the data in PubChem BioAssay (NCI) are growth values, retold here.

The panel holds about 83,000 compounds, 20% with a hit somewhere; the sample as a whole holds those more often.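 Method: cells in 96-well plates; compound added at one concentration; 48 h incubation; percent growth measured; values under 10 scored active.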 A number with no mark means an inactive call. Active and inactive are the calls of the source.

This experiment concerns MDA-MB-468 breast. The experiment in a line: NCI-60 one-dose screen, 48 h (100 = growth as untreated, 0 = no growth, -100 = all killed). To be noted: 10 µM unless noted.
For the molecule `COc1cccc(-c2ccc3c(c2)NC(=O)/C3=C\c2ccc[nH]2)c1`, the growth was 3.08% (active).

Regarding `O=C1Nc2cc(Cl)ccc2Oc2cc(Oc3ccccc3)ccc21`, the growth was 1.71% (active). For `N=C(N)c1ccc(-c2ccc(-c3ccccc3)s2)nc1`, the growth is 41.7%. Turning to `O=C(CSC(=S)N1CCCCC1)Nc1ccccc1`, the growth is 103%. In the case of `COc1cc(NC(=O)CCSc2nc3ccc(C)cc3c(=O)n2Cc2ccccc2)cc(OC)c1OC`, the growth is 68.6%. With `COc1cc(NC(=O)c2cc(OC)c3ccn(C)c3c2)cc2c1C[C@]1(C)CC[C@@H](O)C(C)(C)[C@H]1O2` the figure was 69.6%; with `Cc1ccc(Cc2cnc(NC(=O)c3ccc4noc(-c5ccccc5)c4c3)s2)cc1`, 91%.
